G9a inh = inhibitors of human histone lysine methyltransferase G9a. 350,000 compounds, 8.8% hits. Potency, µM (titrated, usually from 102 µM), for the others: at the highest dose activity, negative = inhibition, actives largely listed as inhibitors. AID 504332. G9a H3K9 monomethylation, AlphaScreen, 2 h. Q96KQ7; note: % is set by controls: 0 for no effect and ±100 for the full control effect; nearly all actives have a fitted effect of over 75% in size
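Compounds were preincubated with 20 nM G9a for 15 min, after which biotinylated H3K9 peptide (500 nM) and SAM (20 uM) started a 2 h room-temperature reaction. Monomethylated product was quantified by antibody-based AlphaScreen chemiluminescence.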
BAZ2B block = inhibitors of human BAZ2B bromodomain. Q9UIF8. AlphaScreen BAZ2B-H3K14Ac peptide displacement. Potency, µM (titrated, usually from 114 µM), for inactives: top-dose activity change, negative = inhibition, most hits filed as inhibitors. 360,000 compounds, 4.4% hits; note: % is set by controls: 0 for no effect and ±100 for the full control effect; nearly all actives have a fitted effect of over 60% in size
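AlphaScreen luminescence quantifies BAZ2B engagement of H3K14Ac peptide; the protein and biotinylated peptide are both at 50 nM final, buffer PBS pH 7.4 with 0.01% Tween-20, all steps at room temperature.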
HP1b binding inh = blocks HP1-beta chromodomain binding to methylated histone tails; P83916; Potency, µM (series often up to 114 µM), inactives show top-dose activity change, negative = inhibition, most hits filed as inhibitors; AlphaScreen HP1-beta / biotin-H3K9me3 peptide binding; 390,000 compounds, 0.56% hits; note: nearly all actives have a fitted effect of over 70% in size
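Compound inhibition of the preformed complex between 50 nM HP1-beta and 50 nM biotinylated H3K9me3 peptide was read by AlphaScreen. Buffer was PBS pH 7.4 with 0.01% Tween-20. Incubations ran 30 min at room temperature, with 10 ug/mL donor/acceptor beads.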
Sfp PPTase inh = Sfp phosphopantetheinyl transferase inhibition | Biochemical Sfp PPTase activity, qHTS | Q9F4F7 | 310,000 compounds, 3.5% hits | Potency, µM, without a hit: largest response in the series, negative = inhibition, actives largely listed as inhibitors;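 note: the enzyme is Sfp with the accession as filed and its product quenches rhodamine fluorescence; 0% = enzyme reaction without inhibitor and -100% = no enzyme wells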
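Fluorescence-quenching assay with 15 nM Sfp, 5 uM rhodamine-CoA and 12.5 uM BHQ-2-labelled ybbR peptide in pH 7.6 Hepes/MgCl2 buffer. Enzyme was pre-incubated with compound for 15 min at room temperature. Rate was taken from the 30-min fluorescence change (525/598 nm).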
JMJD2A Tudor = JMJD2A Tudor domain (human) inhibition | 390,000 compounds, 4.4% hits | AlphaScreen JMJD2A-Tudor / H3K4me3 peptide binding | Potency, µM (top dose mostly 114 µM), inactives show top-dose activity change, negative = inhibition, usual class: inhibitors; note: % is set by controls: 0 for no effect and ±100 for the full control effect; nearly all actives have a fitted effect of over 50% in size
TDP1 inh = blocks human tyrosyl-DNA phosphodiesterase 1. Q9NUW8. recombinant TDP1, AlphaScreen DNA substrate cleavage. Potency, µM (doses to about 130 µM), inactives show at the top dose activity change, negative = inhibition, actives largely listed as inhibitors. 350,000 compounds, 0.28% hits; note: % is set by controls: 0 for no effect and ±100 for the full control effect; nearly all actives have a fitted effect of over 40% in size
Target sequence (Q9NUW8 whole entry, looked up): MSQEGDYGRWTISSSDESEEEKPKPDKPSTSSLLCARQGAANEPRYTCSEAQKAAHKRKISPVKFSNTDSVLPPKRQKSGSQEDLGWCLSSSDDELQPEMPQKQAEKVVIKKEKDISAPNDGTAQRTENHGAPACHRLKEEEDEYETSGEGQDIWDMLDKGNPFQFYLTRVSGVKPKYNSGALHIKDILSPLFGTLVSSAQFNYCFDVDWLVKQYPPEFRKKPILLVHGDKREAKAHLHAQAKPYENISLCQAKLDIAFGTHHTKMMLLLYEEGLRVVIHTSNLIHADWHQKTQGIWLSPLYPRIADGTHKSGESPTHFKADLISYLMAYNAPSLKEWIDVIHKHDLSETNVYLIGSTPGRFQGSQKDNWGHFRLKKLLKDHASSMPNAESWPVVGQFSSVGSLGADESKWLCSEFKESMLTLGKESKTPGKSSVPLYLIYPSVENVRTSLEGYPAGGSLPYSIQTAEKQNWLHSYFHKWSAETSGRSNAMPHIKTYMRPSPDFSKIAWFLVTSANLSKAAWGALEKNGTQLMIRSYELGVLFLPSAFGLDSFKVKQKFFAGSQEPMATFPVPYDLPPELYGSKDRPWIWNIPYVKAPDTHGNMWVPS
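Compounds were preincubated with Tdp1 (1 nM final) for 15 min at room temperature before substrate (15 nM final) started a 5 min reaction; beads (10 ug/ml final) were then added for 10 min before AlphaScreen detection.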
An asterisk follows results filed as active; ? = inconclusive; · = no result shown; ! = a repeat was not active; [ ] = another dose, or the depositor's remark. In the library only some 12% were active in any assay of this set; here they are far more common. Calls come from the whole dose curve; as a rule, active = well fitted curve in the direction sought with a large enough effect; inconclusive = small, poorly fitted or top-dose-only effect, or another doubt; inactive = no such curve, though single readings can be large; an effect the other way counts as inactive or inconclusive. Potency is the fitted concentration of half-maximal effect.

SMILES	G9a inh	BAZ2B block	HP1b binding inh	Sfp PPTase inh	JMJD2A Tudor	TDP1 inh
COc1ccc(NS(=O)(=O)c2cccc(C(=O)N3CCN(Cc4cc(OC)ccc4OC)CC3)c2)cc1	?	-37.9%	14.3%	1.0%	-29.5%	6.3%
NC(=S)NNc1cccc(Cl)c1	8.91µM*	-1.7%	28.9%	39.8µM*	?	4.7%
COc1cc(C2Nc3cccc4cccc(c34)N2)ccc1OC(C)=O	14.1µM*	?	-37.2%	-29.8%	56.2µM*	-2.1%
CCOC(=O)CCN1C(=O)[C@H]2[C@H]3[C@H](O)[C@H](O)C/C(=N/OCC(C)C)[C@H]3CC[C@@H]2C1=O	·	·	·	21.8%	·	9.0%[21 µM]
N#Cc1c2n(c3c(N)ncnc13)CCCCC2	0.6%	-2.9%	-3.0%	8.4%	-0.4%	·
CCOc1ccccc1C(=O)N[C@H](C(=O)OCC(=O)Nc1nnc(-c2ccccc2)o1)C(C)C	·	·	-10.0%	·	-16.6%	·
CCCn1c(-c2ccc(F)cc2)nc2c(NCCCN3CCCCC3C)nc(C)nc21 (stereo not given)	·	·	·	5.1%	·	-2.7%
O=C(NC(=S)Nc1ccccc1N1CCOCC1)c1ccco1	50.1µM*	-9.1%	35.2%	3.3%	-16.7%	0.6%
CCCCN1C[C@H](CO)Oc2cccc(F)c2S1(=O)=O	·	·	31.4%	·	-14.4%	·
COc1ccc(C(=O)C[n+]2cccc(C)c2)cc1	70.8µM*	10.6%	15.7%	-9.0%	-16.6%	4.3%
COc1cc(Br)cc(/C=N/NC(=O)Cc2ccccc2)c1O	·	·	36.1%	·	-16.3%	·
C/C=C(/C)C(=O)Nc1cccc(C2=NOC3(C2)C[C@H](C(N)=O)N(C(=O)Cc2ccc([N+](=O)[O-])cc2)C3)c1 (stereo not given in full)	-3.6%[59 µM]	-4.8%	30.8%	9.7%	-9.8%	3.5%
CCc1ccc(OCC(=O)N/N=C(\C)c2ccc3c(c2)OCCO3)cc1	19.8%	-8.2%	13.5%	56.2µM*	-10.4%	1.1%
CC(=O)Nc1cccc(NC(=O)CSc2nnc(Cc3cccn3C)n2-c2ccc(F)cc2)c1	?	?	-13.9%	-23.2%	?	8.2%
COc1cccc(-c2nc(NC(C)C)c3ccccc3n2)c1O	?	?	-22.5%	-3.1%	50.1µM*	10.8%
Cc1[nH]n(-c2ccccc2)c(=O)c1C(=O)c1ccccc1	?	-30.1%	34.6%	17.4%	-28.4%	·
CC1(C)C(=O)N(CCN2CCC(C(=O)c3ccc(F)cc3)CC2)c2ccccc21	20µM*!	2.0%	57.5%	·	-11.5%	8.0%
Cc1ccccc1-n1c(=O)cc(N2CCN(Cc3ccccc3)CC2)[nH]c1=O	56.2µM*	13.6%	8.1%	?	-13.5%	5.2%
Fc1ccccc1-c1n[nH]c(=S)n1C1CC1	8.91µM*	-24.5%	·	-17.4%	·	10.5%
CN1CCN(c2ccc(NC(=S)NC(=O)c3cccc4ccccc34)cc2)CC1	22.4µM*	35.5µM*	?	-24.9%	?	7.6%
CCC(C)(C)C1CCC(=NNS(=O)(=O)c2ccc(C)c([N+](=O)[O-])c2)CC1 (stereo not given)	12.6µM*	-28.7%	38.7%	3.2%	2.5%[57.1 µM]	4.6%
CCOc1cc(C#N)c(-n2nnc3c(sc4nc(C)cc(C)c43)c2=O)cc1OCC	15.8µM*	-16.3%	7.4%	·	-13.8%	1.9%
COc1ccccc1CNCC(=O)Nc1ccc(C#N)cc1	5.62µM*	50.1µM*	-21.0%	-18.6%	?	·
COc1ccc(NC2CCCN(Cc3cccc4cnccc34)C2)cc1 (stereo not given)	44.7µM*	44.7µM*	-11.0%	24.6%	?	·
CCN(CC)c1ccc(S(=O)(=O)N2CCOCC2)cc1NC(=O)CN1CCN(Cc2ccccc2)CC1	?	22.4µM*	?	79.4µM*	17.8µM*	7.5%
SMILES	G9a inh	BAZ2B block	HP1b binding inh	Sfp PPTase inh	JMJD2A Tudor	TDP1 inh
Cc1ccc2c(c1)c1cccc3c1n2CCN3CCC(N)=O	?	39.8µM*	?	-3.0%	50.1µM*	8.4%
CC1CCCCN1C(=O)COC(=O)CSc1ccc(C(N)=O)cc1[N+](=O)[O-] (stereo not given)	·	·	45.4%	·	-1.7%	·
CCCNC(=O)CS(=O)(=O)c1ccccc1	·	4.0%	38.6%	4.8%	-2.1%	·
CCOc1ccccc1/C=N/Nc1ccnc(=O)[nH]1	42.4%[2.33 µM]	6.8%	60.0%	-26.0%	-8.3%	·
O=C(CSc1nc(-c2ccccc2)cs1)Nc1ccccc1[N+](=O)[O-]	?	25.1µM*	?	3.1%	?	7.9%
O=C(Nc1cccc(C(=O)OCc2cc(=O)n3c4c(sc3n2)CCCC4)c1)c1ccc(Cl)cc1	-1.6%[12.7 µM]	-11.1%	15.7%	·	-2.6%	1.2%
CCOC(=O)c1c(N)sc2c1CCCC2	?	?	-19.5%	?	?	7.1%
S=C(NCc1ccco1)Nc1ccc(Oc2ccccc2)cc1	·	?	?	20µM*	-23.2%	6.2%
O=C1OC(c2ccco2)=N/C1=C\c1ccc(-c2cccc(C(F)(F)F)c2)o1	?	?	10.8%	2.7%	-31.7%	-2.7%
C/C(=N\Nc1nncc2ccccc12)c1ccc(O)cc1	?	?	-4.4%	4.8%	?	-14.9%
CCN(c1ccccc1)S(=O)(=O)c1ccc(OC)c(NC(=O)COc2ccc(C(C)=O)cc2)c1	56.2µM*	5.7%	15.8%	·	-9.5%	-6.1%[0.505 µM]
COc1cc(Cl)c(C)cc1NC(=O)CSc1ncc(S(=O)(=O)c2ccc(C(C)(C)C)cc2)c(=O)[nH]1	-48.9%[59 µM]	25.1µM*	-21.4%	·	89.1µM*	?
O=C(NCc1ccc(F)cc1)C1CCN(c2cnccn2)CC1	·	-2.7%	-13.8%	-1.2%	25.1µM*	0.0%
Clc1ccc(-c2nc(/C=N/N3CCOCC3)c3ccccn23)cc1	28.2µM*	·	-12.2%	-13.9%	?	5.3%
N#C/C(=C\c1ccc(O)c(O)c1)S(=O)(=O)c1ccccc1	3.16µM*	10µM*	?	10.7%	?	10.0%
Cc1ccccc1NC(=O)c1nc(-c2ccncc2)no1	-3.9%[59 µM]	-4.9%	37.5%	·	-18.1%	-1.3%
Cc1ccc(C2=NNC3(CCOC(C)(C)C3)S2)cc1 (stereo not given)	28.2µM*	-35.9%	-30.4%	-1.1%	?	10.1%
Cc1cc(C)c2c(N)c(C(=O)NCc3ccco3)sc2n1	10µM*	-1.5%	29.7%	-9.5%	-12.1%	-0.2%
